One assay deals with Staphylococcus aureus. Nature of the assay: Antibacterial activity against Staphylococcus aureus MRSA ATCC 43300 (CO-ADD:GP_020); MIC in CAMBH media using NBS plates, by Resazurin F(560/590). To be noted: Concentration 20 uM, ASSAY_TEST Inhibition of Bacterial Growth, detection method Resazurin, Fluorescence (ex560/em590), MEDIA CAMHB, plate type 384well, CORNING #3640, time 18 hr. It is filed as functional.

Another assay has as its system Acinetobacter baumannii. Description: Antibacterial activity against Acinetobacter baumannii ATCC 19606 (CO-ADD:GN_034); MIC in CAMBH media using NBS plates, by Resazurin F(560/590). The class given is functional. To be noted: Concentration 20 uM, ASSAY_TEST Inhibition of Bacterial Growth, detection method Resazurin, Fluorescence (ex560/em590), MEDIA CAMHB, plate type 384well, CORNING #3640, time 18 hr. (The colour change of resazurin is a common sign of viable cells or microbes.)

The subject of a further assay is Escherichia coli. Nature of the assay: Antibacterial activity against Escherichia coli ATCC 25922 (CO-ADD:GN_001); MIC in CAMBH media using NBS plates, by Resazurin F(560/590). The class given is functional. The conditions noted are these: Concentration 20 uM, ASSAY_TEST Inhibition of Bacterial Growth, detection method Resazurin, Fluorescence (ex560/em590), MEDIA CAMHB, plate type 384well, CORNING #3640, time 18 hr.

The test system of the next assay is Klebsiella pneumoniae. The conditions noted are these: Concentration 20 uM; ASSAY_TEST Inhibition of Bacterial Growth; detection method Absorption (OD600); MEDIA CAMHB; plate type 384well; NBS; CORNING #3640; time 18 hr.
The test system of another assay is Candida albicans. To be noted: 20 µM.
The next assay has as its system Cryptococcus neoformans. To be noted: Concentration 20 uM; ASSAY_TEST Inhibition of Fungal Growth; detection method Resazurin; Absorption (OD600-OD570); plate type 384well; NBS; CORNING #3640.

For part of these data: Potency and affinity values are given separately.

One may read the Inhibition as the change of the read-out against control, counted positive when it falls.

As for `Nc1c(Cl)cc(S(N)(=O)=O)cc1S(N)(=O)=O`, the Inhibition was 4.27% with Staphylococcus aureus; 9.37% in the assay with Acinetobacter baumannii; 1.27% in the assay on Escherichia coli; 26.17% in the assay with Klebsiella pneumoniae; 17.5% in the assay on Candida albicans; -1.7% in the assay on Cryptococcus neoformans.

On to `O=C1/C(=N\c2cccc(Cl)c2)CC(c2ccc(Cl)cc2)N1c1cccc(Cl)c1` (stereo not given), for which the Inhibition in the assay on Staphylococcus aureus is 20.38%; with Acinetobacter baumannii, -11.7%; in the assay on Escherichia coli it was 10.42%; in the assay with Klebsiella pneumoniae, 18.13%; in the assay on Candida albicans, -2.19%; in the assay with Cryptococcus neoformans it was -8.61%.

`CN(C)S(=O)(=O)c1ccc(N)c([N+](=O)[O-])c1`: the Inhibition in the assay on Staphylococcus aureus was -6.85%; in the assay on Acinetobacter baumannii, 12.87%; with Escherichia coli, 8.14%; in the assay with Klebsiella pneumoniae, 9.42%; in the assay with Candida albicans, 1.38%; in the assay with Cryptococcus neoformans, -8.3%.

For the compound `Cc1nc2ccc(N)nc2nc1C`, the Inhibition in the assay on Staphylococcus aureus is 15.94%; with Acinetobacter baumannii, -14.31%; with Escherichia coli, 16.52%; in the assay on Klebsiella pneumoniae, 12.13%; in the assay on Candida albicans, -1.28%; in the assay with Cryptococcus neoformans it was -2.36%.

Turning to `O=C(O)CCc1cccnc1`, the Inhibition in the assay on Staphylococcus aureus is 18.41%; in the assay with Acinetobacter baumannii, -3.93%; in the assay with Escherichia coli, 16.49%; in the assay with Klebsiella pneumoniae, 14.5%; with Candida albicans, 1.32%; with Cryptococcus neoformans it was -2.51%.

Consider `O=C(O)Cc1ccc(/N=N/c2c(O)c(C(=O)O)cc3ccccc23)cc1`, for which the Inhibition in the assay with Staphylococcus aureus is 6.99%; in the assay on Acinetobacter baumannii it was 6.89%; in the assay on Escherichia coli it was 1.22%; in the assay with Klebsiella pneumoniae, 11.34%; in the assay with Candida albicans, -4.81%; with Cryptococcus neoformans it was -5.37%.

With `COc1ccc(N/C=C2\C(=O)CCc3c2oc2cc(Cl)c(O)c(Cl)c32)cc1`, the Inhibition with Staphylococcus aureus was 7.05%; in the assay with Acinetobacter baumannii, -14.01%; in the assay on Escherichia coli, 13.43%; in the assay with Klebsiella pneumoniae, 4.7%; in the assay with Candida albicans, 3.38%; in the assay on Cryptococcus neoformans it was -7.04%.

Consider `C=CCOc1ccnc(-c2ccccc2)n1`, for which the Inhibition with Staphylococcus aureus is -3.88%; in the assay on Acinetobacter baumannii, -11.54%; with Escherichia coli, 5%; in the assay with Klebsiella pneumoniae, 9.63%; in the assay on Candida albicans, 1.14%; with Cryptococcus neoformans, -7.2%.

Regarding `NC(S)=Nc1cccc(Cl)c1`, the Inhibition in the assay on Staphylococcus aureus is 9.52%; in the assay with Acinetobacter baumannii, -8.51%; in the assay with Escherichia coli it was 1.81%; with Klebsiella pneumoniae it was 0.23%; in the assay on Candida albicans, 2.81%; in the assay with Cryptococcus neoformans, -2.86%.

On to `N#CC1=C(Nc2ccccc2Cl)SC(c2ccncc2)NC1=O` (stereo not given), for which the Inhibition was -1.66% in the assay with Staphylococcus aureus; 6.04% in the assay on Acinetobacter baumannii; -3.11% in the assay with Escherichia coli; 12.56% in the assay with Klebsiella pneumoniae; 4.49% in the assay on Candida albicans; -0.15% with Cryptococcus neoformans.

For the compound `O=C(Nc1ccc(NC(=O)c2ccncc2)cc1)c1ccncc1`, the Inhibition in the assay on Staphylococcus aureus was 23.04%; in the assay with Acinetobacter baumannii, -1.2%; in the assay with Escherichia coli, 8.24%; in the assay with Klebsiella pneumoniae, 15.75%; with Candida albicans it was 1.6%; in the assay on Cryptococcus neoformans, -0.9%.

As to `COc1cccc2c1C(CO)N1C(C#N)C3CC(C(=O)O)C(C1C2)N3C` (stereo not given), the Inhibition is 14.9% with Staphylococcus aureus; -10.77% with Acinetobacter baumannii; -1.99% with Escherichia coli; 21.32% in the assay with Klebsiella pneumoniae; 4.33% with Candida albicans; -4.3% in the assay on Cryptococcus neoformans.

As for `CC1(C)C2CCC(CN=C(N)CSS(=O)(=O)O)C1C2` (stereo not given), the Inhibition with Staphylococcus aureus was 18.41%; in the assay with Acinetobacter baumannii it was 14.08%; in the assay on Escherichia coli it was 1.93%; in the assay with Klebsiella pneumoniae it was 19.04%; in the assay on Candida albicans it was -2.77%; in the assay on Cryptococcus neoformans it was -13.54%.

For `CC(=O)CC[N+](C)(C)C.[I-]`, the Inhibition in the assay on Staphylococcus aureus is 1.22%; with Acinetobacter baumannii, -9.05%; with Escherichia coli it was 1.86%; in the assay on Klebsiella pneumoniae, 4.32%; in the assay on Candida albicans, 4.03%; in the assay with Cryptococcus neoformans, -9.72%.

Consider `OCc1nnn(-c2ccccc2)c1CO`, for which the Inhibition is 11.04% in the assay with Staphylococcus aureus; -9.88% with Acinetobacter baumannii; 7.14% in the assay with Escherichia coli; 22.49% in the assay with Klebsiella pneumoniae; -4.02% in the assay with Candida albicans; -6.38% with Cryptococcus neoformans.

Regarding `c1cc(-n2nnc3cnccc32)ccn1`, the Inhibition was 13.16% with Staphylococcus aureus; -18.41% in the assay on Acinetobacter baumannii; 12.03% with Escherichia coli; -0.91% in the assay on Klebsiella pneumoniae; -1.34% in the assay with Candida albicans; -8.76% in the assay on Cryptococcus neoformans.

In the case of `O=C(O)C1C2OC3C(OC(=O)C31)C2Br` (stereo not given), the Inhibition in the assay on Staphylococcus aureus was found to be 25.96%; in the assay on Acinetobacter baumannii, 9.29%; in the assay with Escherichia coli, 24.67%; in the assay with Klebsiella pneumoniae, 4%; with Candida albicans it was 4.3%; in the assay on Cryptococcus neoformans it was 11.09%.

Regarding `CN1C(=O)c2ccccc2Cc2c(NCc3ccccc3)ncnc21`, the Inhibition in the assay with Staphylococcus aureus was 11.35%; in the assay with Acinetobacter baumannii, 7.35%; with Escherichia coli, 1.48%; with Klebsiella pneumoniae, 18.62%; in the assay with Candida albicans, 6.22%; in the assay on Cryptococcus neoformans, -9.85%.

With `Nc1ccccc1-c1nc2cnccc2[nH]1`, the Inhibition in the assay with Staphylococcus aureus is 12.51%; with Acinetobacter baumannii it was -12.24%; with Escherichia coli, 9.24%; in the assay with Klebsiella pneumoniae it was 2.75%; with Candida albicans it was -2.69%; with Cryptococcus neoformans, -6.41%.

Consider `Cc1cccc(NC2=C(C#N)C(=O)NC3(CCCC3)S2)c1`, for which the Inhibition was -0.83% with Staphylococcus aureus; -3% with Acinetobacter baumannii; -9.49% in the assay with Escherichia coli; 8.76% in the assay with Klebsiella pneumoniae; 11% in the assay on Candida albicans; 1.34% in the assay on Cryptococcus neoformans.

As to `O=c1c(-c2ccc(O)cc2)coc2cc(O)cc(O)c12` [GENISTEIN], the Inhibition was 3.06% with Staphylococcus aureus; 1.42% in the assay with Acinetobacter baumannii; 2.99% in the assay on Escherichia coli; 22.48% with Klebsiella pneumoniae; 6.45% in the assay on Candida albicans; -7.01% with Cryptococcus neoformans.

For `O=[N+]([O-])c1ccc(Cn2cnc3c(O)ncnc32)cc1`, the Inhibition with Staphylococcus aureus was 10.19%; in the assay with Acinetobacter baumannii, 8.82%; with Escherichia coli, 7.89%; in the assay with Klebsiella pneumoniae, 11.73%; with Candida albicans, 2.42%; with Cryptococcus neoformans it was -11.97%.

In the case of `Cc1cc2nc(-c3ccccn3)c(-c3ccccn3)nc2cc1C`, the Inhibition was -0.99% in the assay on Staphylococcus aureus; 3.74% with Acinetobacter baumannii; 8.69% in the assay on Escherichia coli; 9.38% with Klebsiella pneumoniae; 1.37% with Candida albicans; -10.29% with Cryptococcus neoformans.

On to `Cc1cccc(N=C(S)Nc2cccc(C)n2)n1`, for which the Inhibition in the assay with Staphylococcus aureus is 2.02%; in the assay with Acinetobacter baumannii it was 12.82%; in the assay with Escherichia coli it was 3.58%; in the assay with Klebsiella pneumoniae it was 8.62%; in the assay with Candida albicans, 3.4%; in the assay with Cryptococcus neoformans, -9.05%.

As to `O=C(c1cccnc1)c1cc(-c2ccccn2)c(=O)n2ccccc12`, the Inhibition with Staphylococcus aureus was 15.83%; in the assay on Acinetobacter baumannii it was 5.57%; in the assay with Escherichia coli, 12.26%; with Klebsiella pneumoniae it was 7.21%; with Candida albicans, 0.65%; in the assay on Cryptococcus neoformans it was -7.13%.

The values above are taken from ChEMBL document CHEMBL4296182, “CO-ADD screening of NIH NCI Diversity Set V”.
